The values that follow come from PubChem BioAssay (Tox21).

Assay [1] can be described thus: A CellTox Green Cytotoxicity Assay to monitor cytotoxicity in HepG2 cells - 8 hour (AID 1224890). Further: nearly all actives have a fitted effect of over 45% in size. Further: potency means the concentration at half of the fitted maximal effect. Put shortly:
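Real-time, homogeneous cytotoxicity readout: dead-cell DNA staining by CellTox Green in HepG2 monolayers, fluorescence measured at timed intervals up to 40 h of continuous compound exposure.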

Assay [2] can be described thus: qHTS assay to identify small molecule antagonists of the estrogen receptor alpha (ER-alpha) signaling pathway using the BG1 cell line in the presence of 0.1 nM 17-beta-estradiol - cell viability counter screen (AID 1259241). Further: nearly all actives have a fitted effect of over 40% in size. Further: potency means the concentration at half of the fitted maximal effect. Put shortly:
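VM7Luc4E2, 4,000 cells/well, phenol red-free medium + 10% charcoal-stripped FBS; 24 hr plating; cpd + 0.1 nM E2 final, 22 hr 37C/5% CO2; CellTiter-Fluor 30 min, fluorescence.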

The nature of assay [3]: qHTS assay to identify small molecule antagonists of the androgen receptor (AR) signaling pathway using the MDA cell line in the presence of 0.5 nM R1881 - cell viability counter screen (AID 1259242). Further: nearly all actives have a fitted effect of over 45% in size. The gist of the method: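 Cytotoxicity toward MDA-kb2 cells is measured by CellTiter-Fluor live-cell protease fluorescence after 16 hr compound exposure at 37C in the presence of 0.5 nM R1881 stimulator.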

Assay [4] can be described thus: qHTS assay to identify small molecule phospholipidosis (PLD) inducers (AID 1259344; active means well fitted curve in the direction sought with a large enough effect; an effect the other way counts as inactive or inconclusive). The gist of the method: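 HepG2 cells, 900/well, treated with compound plus LipidTOX Red for 24 h at 37 C; amiodarone positive and DMSO negative controls. Fixed with paraformaldehyde/Hoechst, then high-content imaging scored LipidTOX pit count and integrated intensity per well and per cell.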

Assay [5] can be described thus: qHTS assay to identify small molecule HDAC inhibitors (AID 1259364). Further: top concentration of the series differs between compounds; nearly all actives have a fitted effect of over 45% in size. The gist of the method:
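Homogeneous cell-based luminescent assay of endogenous class I/II HDAC activity; HCT-116 cells, 2 h compound exposure, 30 min HDAC-Glo development at RT.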

Assay [6] in a line: qHTS assay to identify small molecule HDAC inhibitors - cell viability counter screen (AID 1259365). Further: series mostly up to about 92 µM; nearly all actives have a fitted effect of over 50% in size. The gist of the method:
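Luminescence from CellTiter-Glo, developed 30min at room temperature, reports viability of wild-type HCT-116 cells treated 2hr with compounds at 37 C and 5% CO2 after overnight plating.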

Assay [7] in a line: qHTS assay to identify small molecule agonists of the sonic hedgehog signaling (Shh) pathway - cell viability counter screen (AID 1259366). Further: nearly all actives have a fitted effect of over 50% in size. Further: potency means the concentration at half of the fitted maximal effect. Put shortly:
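Cytotoxicity counter screen run in the same wells as the Shh reporter assay. NIH/3T3 cells carrying a Gli1 response element–driven luciferase were treated with DMSO-dissolved compounds for 24hr, and live-cell protease activity was measured with CellTiter-Fluor.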

A short description of assay [8]: qHTS assay to identify small molecule antagonists of the sonic hedgehog signaling (Shh) pathway - cell viability counter screen (AID 1259367). Further: nearly all actives have a fitted effect of over 55% in size. Further: potency means the concentration at half of the fitted maximal effect. The gist of the method:
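NIH/3T3-derived Gli1-Luc reporter cells, 2,000/well, plated 4 hr before compound addition, then stimulated with conditioned medium for 24 hr at 37C. Viability measured in the same wells by CellTiter-Fluor fluorescence, reagent added at 23 hr for 1 hr.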

Assay [9] concerns the target Estrogen receptor (Homo sapiens) (UniProt P03372). Nature of the assay: qHTS assay to identify small molecule antagonists of the estrogen receptor alpha (ER-alpha) signaling pathway using the BG1 cell line in the presence of 0.1 nM 17-beta-estradiol (AID 1259244). Further: nearly all actives have a fitted effect of over 50% in size. Further: potency means the concentration at half of the fitted maximal effect. The gist of the method: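 After 5 days in hormone-depleted medium (charcoal-stripped serum, no phenol red), VM7Luc4E2 cells were seeded, incubated 24 h, then co-treated with compound and 0.1 nM (final) estradiol for 22 h before luminescence detection.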

In assay [10] the target is Androgen receptor (Homo sapiens) (UniProt P10275). Nature of the assay: qHTS assay to identify small molecule antagonists of the androgen receptor (AR) signaling pathway using the MDA cell line in the presence of 0.5 nM R1881 (AID 1259243). Further: nearly all actives have a fitted effect of over 50% in size. Further: potency means the concentration at half of the fitted maximal effect. The gist of the method:
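Steps: seed MDA-kb2 cells, incubate 5 hr at 37C; pin-transfer compounds in DMSO; add R1881 to 0.5 nM final; incubate 16 hr; add ONE-Glo, wait 30 min at room temperature; read luminescence.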

Values without a mark were called inactive. Records with an inconclusive call do not appear. The source made the active and inactive calls. Unless noted, the call rests on the fitted dose curve; in most records, active means well fitted curve in the direction sought with a large enough effect in the repeat runs; inconclusive means weak or mixed curves; inactive means no such curve, though single readings can be large; an effect the other way counts as inactive or inconclusive.
On the % scale 0 is the no-effect control and ±100 the full control effect.

Estrogen receptor (Homo sapiens), sequence (P03372 whole entry, looked up): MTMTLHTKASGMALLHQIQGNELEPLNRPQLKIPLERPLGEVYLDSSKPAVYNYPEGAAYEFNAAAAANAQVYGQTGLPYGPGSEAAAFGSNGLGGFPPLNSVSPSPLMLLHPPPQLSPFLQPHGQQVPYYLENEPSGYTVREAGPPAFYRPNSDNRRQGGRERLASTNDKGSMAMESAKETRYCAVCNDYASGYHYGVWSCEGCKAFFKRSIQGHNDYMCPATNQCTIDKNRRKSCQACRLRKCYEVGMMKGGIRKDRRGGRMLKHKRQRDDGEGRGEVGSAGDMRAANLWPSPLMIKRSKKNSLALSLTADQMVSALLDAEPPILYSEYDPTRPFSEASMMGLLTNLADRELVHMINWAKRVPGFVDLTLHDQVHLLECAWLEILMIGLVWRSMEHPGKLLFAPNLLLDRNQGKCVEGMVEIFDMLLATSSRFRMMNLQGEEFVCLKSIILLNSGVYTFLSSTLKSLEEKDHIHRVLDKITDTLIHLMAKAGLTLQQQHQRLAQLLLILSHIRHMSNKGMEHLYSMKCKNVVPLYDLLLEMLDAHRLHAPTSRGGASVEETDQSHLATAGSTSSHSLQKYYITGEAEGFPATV
Androgen receptor (Homo sapiens), sequence (P10275 whole entry, looked up): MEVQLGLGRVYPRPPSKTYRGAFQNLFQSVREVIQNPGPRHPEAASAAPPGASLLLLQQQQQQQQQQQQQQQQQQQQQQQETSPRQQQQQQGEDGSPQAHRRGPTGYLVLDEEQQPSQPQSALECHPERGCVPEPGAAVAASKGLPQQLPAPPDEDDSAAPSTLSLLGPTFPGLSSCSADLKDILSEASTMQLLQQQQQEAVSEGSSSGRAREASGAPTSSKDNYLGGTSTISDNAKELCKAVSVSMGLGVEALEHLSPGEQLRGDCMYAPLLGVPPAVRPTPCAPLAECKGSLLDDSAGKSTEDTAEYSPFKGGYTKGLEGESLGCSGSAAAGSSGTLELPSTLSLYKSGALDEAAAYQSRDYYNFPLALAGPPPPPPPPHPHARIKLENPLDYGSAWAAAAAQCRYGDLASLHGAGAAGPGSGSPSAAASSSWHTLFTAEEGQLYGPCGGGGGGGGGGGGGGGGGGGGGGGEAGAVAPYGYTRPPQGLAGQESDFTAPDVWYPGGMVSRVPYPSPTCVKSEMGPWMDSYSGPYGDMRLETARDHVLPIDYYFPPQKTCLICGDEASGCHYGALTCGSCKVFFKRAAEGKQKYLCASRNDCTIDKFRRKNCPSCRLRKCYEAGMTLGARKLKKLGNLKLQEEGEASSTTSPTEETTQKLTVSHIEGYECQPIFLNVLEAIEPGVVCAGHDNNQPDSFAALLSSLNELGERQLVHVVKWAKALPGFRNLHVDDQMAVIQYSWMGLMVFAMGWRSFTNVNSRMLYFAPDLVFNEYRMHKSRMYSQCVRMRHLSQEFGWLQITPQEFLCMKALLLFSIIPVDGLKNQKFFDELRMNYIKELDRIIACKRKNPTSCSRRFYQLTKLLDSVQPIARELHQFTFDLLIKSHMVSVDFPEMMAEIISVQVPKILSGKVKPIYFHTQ

On to `COC(=O)C(Cl)C(=O)OC`, for which the Potency result in assay [1], in [2], in [3], in assay [5], in assay [6] and in assay [7] was “inactive” each time. In assay [8], the Potency result is “inactive”. In addition, the molecule was called inactive in assay [4].
As for `CN1C(=O)NC(=O)C(C)(C2=CCCCC2)C1=O` (configuration not stated), the Potency result in assay [1], in assay [2], in [3], in assay [5], in assay [6] and in assay [7] was “inactive” throughout. Besides, the Potency result in assay [8] is “inactive”. In addition, in assay [4], the molecule was classed as inactive.
Regarding `CCOC(=O)CBr`, the Potency entry in assay [1], in [2], in assay [3], in [5], in assay [6] and in assay [7] was “inactive” each time. For the same molecule, in [8], the Potency result was “inactive”.
Regarding `CCOS(C)(=O)=O`, the Potency result in [1], in assay [2], in assay [3], in [5], in assay [6] and in assay [7] was “inactive” throughout. The Potency entry in assay [8] is “inactive”.
In the case of `c1ccc(CN2CCNCC2)cc1`, the Potency result in assay [1], in assay [2], in [3], in [5], in assay [6] and in assay [8] was “inactive” each time. For the same molecule, the molecule was classed as inactive in assay [4].
Turning to `O=[N+]([O-])c1cc(C(F)(F)F)cc([N+](=O)[O-])c1Cl`, the Potency result in [1], in assay [2], in assay [3], in [9] and in assay [6] was “inactive” throughout. For the same molecule, the Potency was 30.8 µM (active) in [7] and 24.4 µM (active) in [8].
Consider `N#C/C(N)=C(/N)C#N`, for which the Potency entry in assay [1], in assay [2], in [3], in assay [5], in assay [6] and in [7] was “inactive” throughout. The Potency result in assay [8] was “inactive”.
Take `CC(=O)CCC(C)=O`: the Potency result in [1], in assay [2], in assay [3], in assay [5], in assay [6] and in [7] was “inactive” each time.
Regarding `CN(C)c1ccc(N(C)C)cc1`, the Potency entry in [1], in assay [3], in assay [6] and in [8] was “inactive” each time. The Potency was 61.3 µM (active) in assay [2], 30.7 µM (active) in [9] and 24.4 µM (active) in [7].
On to `O=C1c2ccccc2C(=O)C1C(=O)C(c1ccccc1)c1ccccc1`, for which the Potency entry in assay [1], in assay [2], in assay [3], in assay [6] and in [7] was “inactive” in each case. Moreover, in assay [4], the molecule was called inactive.
Turning to `CCC(Br)(CC)C(=O)NC(N)=O`, the Potency result in [1], in assay [2], in assay [3], in [5], in assay [6] and in assay [7] was “inactive” each time. In assay [8], the Potency entry is “inactive”.
With `C=CC(=O)OC(C)(C)C`, the Potency entry in assay [1], in assay [2], in [3], in assay [5], in [6] and in [7] was “inactive” throughout. In assay [8], the Potency entry was “inactive”.
Regarding `COc1nn(C(=O)NS(=O)(=O)c2ccccc2OC(F)(F)F)c(=O)n1C`, the Potency in [1] is 39.9 µM (active). In addition, the Potency result in assay [2], in assay [3], in assay [5], in assay [6] and in assay [7] was “inactive” throughout.
In the case of `NCC(CC(=O)O)c1ccc(Cl)cc1` (configuration not stated), in assay [1], the cytotoxicity increase is -2.04% [at 0.29 µM]. Also, the activity change, negative = cytotoxicity is 0.211% [at 0.349 µM] in [2] and -1.28% [at 0.349 µM] in assay [6]. Moreover, the viability change, negative = cytotoxic in [3] was 0.181% [at 0.349 µM]; in [7], 4.25% [at 0.349 µM]. For the same molecule, the molecule was called inactive in assay [4]. Further, the activity change, negative = inhibition in [5] is 13.2% [at 0.349 µM].
Turning to `O=S(=O)(O)C(F)(F)C(F)(F)C(F)(F)C(F)(F)F`, the Potency entry in assay [1], in assay [2], in assay [3], in assay [5], in [6] and in assay [7] was “inactive” throughout. Further, in assay [8], the Potency entry is “inactive”.
Take `CCOP(=O)(OCC)Oc1ccc([N+](=O)[O-])cc1`: the Potency result in [1], in assay [2], in assay [3], in assay [5] and in [6] was “inactive” in each case.
With `CC(C)O.CC(C)O.OCCN(CCO)CCO.OCCN(CCO)CCO.[Ti]`, the Potency result in assay [1], in assay [2], in [3], in assay [5], in assay [6] and in assay [7] was “inactive” each time. Further, the Potency result in assay [8] was “inactive”.
Regarding `CC(C)(Cl)[N+](=O)[O-]`, the Potency entry in [1], in assay [2], in assay [3], in [5], in [6] and in [7] was “inactive” throughout. In addition, the Potency result in assay [8] was “inactive”.
As to `C#CCOC(C(=O)OCCN(C)C)(c1ccccc1)c1ccccc1`, the Potency result in assay [1], in assay [2], in [3], in assay [6] and in [8] was “inactive” in each case. Also, the result in assay [4] was inactive.
On to `COCCOCCO`, for which the Potency result in assay [1], in assay [2], in assay [3], in assay [5] and in [6] was “inactive” throughout. Also, the result in assay [4] was inactive. In addition, in [8], the Potency is 61.1 µM (active).
`CC(=O)NC1CCSC1=O` (configuration not stated): the outcome in [4] was inactive.
In the case of `CCCCCC[N+](=O)[O-]`, the Potency entry in assay [1], in assay [2], in assay [10], in assay [5], in [6] and in assay [7] was “inactive” in each case. The Potency result in assay [8] was “inactive”.
As to `ClP(Cl)(Cl)(Cl)Cl`, the Potency result in assay [1], in assay [2], in assay [9], in assay [5], in assay [6] and in assay [8] was “inactive” throughout.
Take `CC(C)(C)C(O)C(Oc1ccc(Cl)cc1)n1cncn1` (configuration not stated): the Potency result in assay [1], in [2], in [5] and in assay [6] was “inactive” in each case. In addition, the PLD induction in assay [4] is -1.67% [at 3.15 µM].
Take `C[N+](C)(C)CCCl`: the Potency result in [1], in assay [2], in [10], in assay [9], in assay [5] and in [6] was “inactive” in each case. Moreover, the Potency result in assay [7] and in assay [8] was “inactive” each time.
For the molecule `O=C(C(Cl)(Cl)Cl)C(Cl)(Cl)Cl`, the Potency result in assay [1], in assay [2], in assay [10], in assay [9], in assay [5] and in [6] was “inactive” each time. Further, in assay [8], the Potency result is “inactive”.
For the molecule `COP(=S)(OC)Oc1cc(Cl)c(I)cc1Cl`, the Potency result in assay [1], in assay [2], in assay [6] and in [7] was “inactive” in each case. Further, the Potency in [10] is 54.5 µM (active).
With `II`, the Potency in [1] is 38.9 µM (active). The Potency result in assay [2], in [10], in [6], in [7] and in [8] was “inactive” each time.
`CC(Cl)C(C)Cl` (configuration not stated): the Potency result in assay [1], in [2], in [9], in assay [5], in assay [6] and in [7] was “inactive” throughout. Also, the Potency entry in assay [8] was “inactive”.
For the molecule `O=[Se]=O`, the Potency entry in assay [1], in [2], in assay [5], in [6], in assay [7] and in [8] was “inactive” throughout.
`CN1C[C@H](CNC(=O)OCc2ccccc2)C[C@@H]2c3cccc4c3c(cn4C)C[C@H]21`: the Potency result in [1], in assay [2], in [9], in assay [5] and in assay [6] was “inactive” throughout.
As to `Brc1ccc(Oc2ccccc2)cc1`, the Potency result in assay [1], in [2], in assay [9], in [6] and in [7] was “inactive” throughout.
With `CCC(COC(=O)c1cc(OC)c(OC)c(OC)c1)(c1ccccc1)N(C)C` (configuration not stated), the Potency entry in assay [1], in assay [2], in [5], in [6], in assay [7] and in assay [8] was “inactive” throughout. Moreover, the call in [4] was inactive.
`O=C(NC(=O)c1c(F)cccc1F)Nc1cc(Cl)c(Oc2ncc(C(F)(F)F)cc2Cl)c(Cl)c1`: the Potency entry in assay [1], in assay [2], in assay [5], in [6] and in [8] was “inactive” throughout. In addition, the Potency in assay [10] is 26.1 µM (active).
